Screens (PubChem BioAssay)
This is a sample that favours compounds with a hit; in the whole collection about 4% have one here.
UGM FP inh: inhibitors of M. tuberculosis UDP-galactopyranose mutase; AID 504406; hit rate 0.06% among 320,000; P9WIQ1; purified UGM, fluorescence polarization probe displacement; inhibition, % at 10 µM; in the data active = inhibition above about 10%, passing the limit was not always enough; inconclusive = no clear call, values can overlap the other calls
Target sequence (P9WIQ1 whole entry, looked up): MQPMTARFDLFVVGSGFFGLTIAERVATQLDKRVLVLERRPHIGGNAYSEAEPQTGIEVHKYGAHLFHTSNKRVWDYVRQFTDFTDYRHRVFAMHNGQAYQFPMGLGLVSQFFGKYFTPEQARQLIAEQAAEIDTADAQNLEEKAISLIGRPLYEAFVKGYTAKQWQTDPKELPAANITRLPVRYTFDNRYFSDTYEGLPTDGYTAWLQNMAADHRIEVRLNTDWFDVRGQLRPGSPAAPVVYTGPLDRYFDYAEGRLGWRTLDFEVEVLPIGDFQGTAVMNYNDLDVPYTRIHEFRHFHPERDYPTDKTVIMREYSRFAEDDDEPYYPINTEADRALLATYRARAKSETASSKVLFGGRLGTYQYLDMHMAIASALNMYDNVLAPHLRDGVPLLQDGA
Mtb bLac sens: beta-lactam sensitization of Mtb H37Rv. M. tuberculosis H37Rv growth with meropenem, percent inhibition. inhibition, % at 25 µM. hit rate 0.27% among 330,000. AID 434955;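 also: growth measured after seven days incubation then overnight dye step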
Mtb FBA inh: Mtb fructose-bisphosphate aldolase inhibition; inhibition, % at 1 µM; hit rate 2.3% among 360,000; P9WQA3; purified M. tuberculosis FBA, fluorescence read-out; in the data active = inhibition above about 27%
RecA splice inh: blocks M. tuberculosis RecA intein splicing; P9WHJ3; cell-free RecA intein splicing, fluorescence; inhibition, % (no concentration beside the values); hit rate 0.75% among 290,000; AID 2221; in the data active = inhibition above about 30%; inconclusive = no clear call, values can overlap the other calls
Rv3671c protease: inhibits the M. tuberculosis serine protease Rv3671c; inhibition, % at 5.96 µM; P9WHR9; hit rate 0.048% among 320,000; in the data active = inhibition above about 38%;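 also: extracellular domain of Rv3671c used as enzyme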
GDH-TPI counter: inhibits GDH-TPI coupling enzymes, artifact for Mtb FBA screen; GDH-TPI coupled enzyme counterscreen, NADH absorbance; inhibition, % at 4.8 µM; hit rate 1.2% among 360,000; AID 588335; in the data active = inhibition above about 30%
GFP chromo cs: counter-screen GFP chromophore formation inhibition; shares compounds with RecA splice inh; cell-free GFP chromophore formation, fluorescence; EC50, µM; hit rate 83% among 2,100
A number is an active result; i = inactive; ? = inconclusive; nt = not tested or not shown. Unless noted, no rule for the calls is given here.

SMILES | UGM FP inh | Mtb bLac sens | Mtb FBA inh | RecA splice inh | Rv3671c protease | GDH-TPI counter | GFP chromo cs
O=S(=O)(/C=C/C=C/S(=O)(=O)c1ccccc1)c1ccccc1 | nt | nt | i | nt | nt | i | nt
COc1ccc(/C=N\NC(=O)CCc2c(C)n[nH]c2C)c(OC)c1OC | i | i | i | i | i | i | nt
Cc1ccc(NC(=O)C(=Cc2ccc(C(=O)O)cc2)C(=O)Nc2ccc(C)cc2C)c(C)c1 | i | i | i | 83 | i | i | 7.6
CC1=NN(c2ccc(S(=O)(=O)O)cc2Cl)C(=O)C1 | i | i | i | 82 | i | i | 30
CNC[C@@H]1OCc2ccccc2-c2c(n(C)c3ccccc23)C(=O)N([C@H](C)CO)C[C@@H]1C | nt | nt | i | nt | nt | i | nt
N#Cc1c(-c2ccccc2)nc(SCC(=O)N2c3ccccc3Sc3ccccc32)[nH]c1=O | i | i | i | 44 | i | i | 10
COc1ccc(Cc2nccc3cc(OC)c(OC)cc23)cc1OC | i | i | i | 93 | i | i | 7.3
O=C1C=C(Nc2cccc3cccnc23)c2ccccc2C1=O | i | i | i | 90.1 | i | i | 3.59
CC(C)(C)OC(=O)N1CC=C2C(C#N)=C(N)C(C#N)(C#N)C(c3cccs3)C2C1 (stereo unspecified) | i | i | i | 53 | i | i | 10
COc1cc(/C=C2/SC(=S)N(CCC(=O)Nc3cccnc3)C2=O)cc(OC)c1OC | nt | nt | i | nt | nt | i | nt
O=C(CCl)N(c1ccc(Cl)cc1)c1c[nH]c2ccccc12 | i | i | i | 40.4 | i | i | 2.24
CSc1ccccc1NC(=O)CN1CCN(S(=O)(=O)c2ccccc2[N+](=O)[O-])CC1 | i | i | i | nt | i | i | nt
Cc1cc(N2CCN(C(=O)c3ccoc3)CC2)n2nc(-c3ccccc3)cc2n1 | nt | nt | i | nt | nt | i | nt
CS/C(Nc1cc(Cl)ccc1Cl)=C(/C#N)C(=O)c1ccco1 | i | i | i | 65 | i | i | 27
O=c1[nH]c2ccc(Cl)cc2c(-c2ccccc2)c1SC(=S)N1CCCCC1 | i | i | i | 39.7 | i | i | i
O=C(N/N=C/c1sc(=O)n(Cc2ccc(Br)cc2)c1Cl)c1ccco1 | i | i | i | i | i | i | nt
CN(C)c1ccc(-[n+]2c(-c3ccccc3)cc(-c3ccccc3)cc2-c2ccccc2)cc1 | nt | nt | i | nt | nt | i | nt
Cc1cc(Br)c(NC(=O)CCNC(=O)OCc2ccccc2)cc1C | i | i | i | i | i | i | nt
N#CC1=C(N)N(c2ccccc2)C(c2cccc([N+](=O)[O-])c2)C1(C#N)C#N (stereo unspecified) | i | i | i | 39 | i | i | 24
Cc1ccc2nc(-c3ccccn3)c(N)n2c1 | nt | nt | i | nt | nt | nt | nt
O=c1[nH]cc(NCCc2ccccc2)c(=O)[nH]1 | i | i | i | 52 | i | i | 5.5
Cc1cccc(CS(=O)(=O)c2ncc(Cl)c(C(=O)Nc3c(C)cccc3C)n2)c1 | i | i | i | 46 | i | i | 9.9
O=[N+]([O-])c1ccc(Sc2ccccn2)nc1 | i | i | i | i | i | i | nt
COc1ccc(S(=O)(=O)/N=C2\C=C(Nc3ccc(O)cc3)C(=O)c3ccccc32)cc1 | i | i | i | 93 | i | i | 0.34
COc1cc(-n2nc(C)c3c2OC(N)=C(C#N)C3c2ccccc2)c(Cl)c(Br)c1O (stereo unspecified) | i | i | i | 72.3 | i | i | 20.3
SMILES | UGM FP inh | Mtb bLac sens | Mtb FBA inh | RecA splice inh | Rv3671c protease | GDH-TPI counter | GFP chromo cs
N#CC1=C(N)Oc2n[nH]c(-c3ccccc3)c2C1c1ccsc1 (stereo unspecified) | i | i | i | 86 | i | i | 31
O=C(O)CN1C(=O)C2C3CC(C2C1=O)C1C(c2ccc(F)cc2)c2sc(=O)[nH]c2SC31 (stereo unspecified) | i | i | i | nt | i | i | nt
CCCNC(=O)N(C)C[C@H]1Oc2ncc(C#CCc3ccccc3)cc2C(=O)N([C@H](C)CO)C[C@H]1C | nt | nt | i | nt | nt | i | nt
Cc1ccc(S(=O)(=O)CCC(=O)Nc2ccccc2C)cc1 | i | i | i | i | i | i | nt
CCc1ccc(NC(=O)C(=O)N/N=C(\C)CC(=O)Nc2ccccn2)cc1 | i | i | i | 35.6 | i | i | i
C[C@H]1CN([C@@H](C)CO)S(=O)(=O)c2ccc(Br)cc2O[C@H]1CN(C)C(=O)Cc1ccncc1 | nt | nt | i | nt | nt | nt | nt
COc1cc(C2/C(=C(\O)c3ccc4c(c3)OCCO4)C(=O)C(=O)N2CCN2CCOCC2)cc(OC)c1OC (stereo unspecified) | i | i | i | i | nt | i | nt
CCC(C)NC(=O)c1cn(CCOC)c(=O)c2c1c1ccccc1n2C (stereo unspecified) | i | i | i | i | i | i | nt
C=CCNC1=C(Cl)C(=O)c2ccccc2C1=O | i | ? | i | 34 | i | i | 19
CCN(CCN(C)C)C(=O)c1ccc2c(c1NCCO)C(=O)c1ccccc1C2=O | i | i | i | 48 | i | i | ?
COc1cc(/C=N/NC(=O)c2ccc(F)cc2)ccc1OC(=O)c1ccco1 | i | i | i | 30 | i | i | i
COC(=O)c1oc(-c2ccccc2)nc1C | i | i | i | i | i | i | nt
Cc1cc(C)c(S(C)(=O)=O)c(Oc2cccc(C(F)(F)F)c2)n1 | i | i | i | 32.6 | i | i | i
O=C(Nc1ccc(S(=O)(=O)Nc2nccs2)cc1)c1ccccc1OC(F)F | i | i | i | nt | i | i | nt
COc1ccc(NC(=O)c2ccc(S(=O)(=O)N3CCCC3)cc2)cc1OC | i | i | i | nt | i | i | nt
Fc1cccc(Cl)c1CNCc1cccnc1 | i | i | i | i | i | i | nt
Cn1c(N)c(C(=O)COC(=O)c2cc(S(=O)(=O)N3CCOCC3)ccc2F)c(=O)n(C)c1=O | i | i | i | nt | i | i | nt
CCc1ccc(O)c(N=Cc2cccc(C)c2O)c1 | i | i | i | i | i | i | nt
CCn1cc(/C=C(\NC(=O)c2ccccc2OC)C(=O)NCCCn2ccnc2)c2ccccc21 | i | i | i | i | i | i | nt
CCN(c1ccccc1)S(=O)(=O)c1ccc(NC(=O)c2nc(S(C)(=O)=O)ncc2Cl)cc1 | i | i | i | i | i | i | nt
COc1ccc(N2C(=O)C(Cl)=C(N3CCOCC3)C2=O)cc1 | i | i | i | 74 | i | i | 8.7
Cn1cccc1CC(=O)N/N=C/c1cccc2ccccc12 | i | i | i | i | i | i | nt
O=C(Nc1cc(Cl)ccc1Cl)c1ccco1 | i | i | i | i | i | i | nt
O=C(Nc1ccc(F)c(Cl)c1)c1cc(C2CCCCN2C(=O)c2cccs2)on1 (stereo unspecified) | nt | nt | i | nt | nt | i | nt
Cc1cccc(-c2oc3ccc(-c4ccc5c(c4)OCO5)cc3c2C(=O)OCc2ccc(O)cc2)c1 | i | i | i | i | i | i | nt
CCN(CC)S(=O)(=O)c1cc(NC(=O)C2CSC3(C)CCC(=O)N23)ccc1C (stereo unspecified) | i | i | i | nt | i | i | nt
